For 16 compounds, cell number and H1.0 immunofluorescence intensity results are on record in the supplement of paper PMC7156485.

What all share (settings): concentration: 10 µM; 24 h
Assay [1] deals with HCC1569. Briefly: cell number relative to DMSO (% of DMSO); higher = more cells (less growth inhibition / toxicity). The procedure, abridged:
(§1)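 Cells were seeded at 800 per well in 384-well plates with RPMI containing 10% FBS; both HCC1569 and TDF lines were used. Compounds were added at 10 µM for 24 h at 37 °C, in triplicate, before fixation in 3.7% formaldehyde and staining with a rabbit anti-H1.0 antibody, an AlexaFluor 647 secondary and DAPI. H1.0 nuclear intensity or cell number is reported as percent of the plate control using the median of replicates, and HCC1569 values were smoothed for positional effects.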

Assay [2] deals with TDF. The description is as above. The procedure, abridged:
as §1

The test system of assay [3] is TDF. Briefly: H1.0 immunofluorescence intensity relative to DMSO (% of DMSO); higher = stronger H1.0 induction, active = 120 or more. The procedure, abridged:
as §1

Assay [4] concerns HCC1569. Put plainly: H1.0 immunofluorescence intensity relative to DMSO (% of DMSO); higher = stronger H1.0 induction, active = 140 or more. The procedure, abridged: as §1

± gives the standard deviation of the averaged measurements.
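Throughout, for H1.0 immunofluorescence intensity relative to DMSO: TDF is a line of transformed human dermal fibroblasts of mesenchymal origin.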
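Throughout, for cell number relative to DMSO: TDF denotes transformed human dermal fibroblasts of mesenchymal origin.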

As for `NC1(C(=O)O)CCC(C(=O)O)C1` (mixture of isomers), the figures for the cell number with HCC1569 [1] and in the assay with TDF [2] were 104 and 106, respectively. The H1.0 immunofluorescence intensity with TDF [3] was 96.5 (inactive); in the assay on HCC1569 [4], 95.1 (inactive).
For the compound `CCN1CC2(COC)CCC(OC)C34C5CC6(O)C(OC)CC(OC(C)=O)(C5C6C(=O)c5ccc(OC)cc5)C(C(OC)C23)C14` (centres undefined) [Bulleyaconotine A], the cell number stood at 99 in the assay on HCC1569 [1] and 103 in the assay with TDF [2]. Also, the results for the H1.0 immunofluorescence intensity in the assay on TDF [3] and in the assay with HCC1569 [4] were 103 (inactive) and 88.8 (inactive), respectively.
On to `CC(C)(C)NCC(O)c1cc(Cl)c(N)c(Cl)c1` (centres undefined) [Clenbuterol], for which the cell number with HCC1569 [1] worked out at 99.5; in the assay on TDF [2], 103. The H1.0 immunofluorescence intensity with TDF [3] is 95.2 (inactive); with HCC1569 [4], 118 (inactive).
Take `CCCC(C)(COC(N)=O)COC(=O)NC(C)C` (centres undefined) [Carisoprodol]: the cell number in the assay on HCC1569 [1] was determined as 97.4; in the assay with TDF [2], 90.8. The H1.0 immunofluorescence intensity with TDF [3] is 99.6 (inactive); in the assay on HCC1569 [4] it was 106 (inactive).
For `NC(N)=NOCC[C@H](N)C(=O)O.O=S(=O)(O)O` [L-Canavanine sulfate] the same measures were 101, 81.3, 107 (inactive) and 107 (inactive).
As for `CC1C(=O)OC2CCN3CC=C(COC(=O)C(C)(O)C1(C)O)C23` (centres undefined) [Monocrotaline], the cell number in the assay on HCC1569 [1] was determined as 102; with TDF [2] it was 109. Also, the values for the H1.0 immunofluorescence intensity in the assay with TDF [3] and in the assay with HCC1569 [4] were 85.6 (inactive) and 90.2 (inactive), respectively.
Regarding `CC(=O)[C@H]1CC[C@H]2[C@@H]3CC[C@H]4C[C@](C)(O)CC[C@]4(C)[C@H]3CC[C@]12C` [(3alpha,5alpha)-3-hydroxy-3-methylpregnan-20-one], the cell number was determined as 105 in the assay on HCC1569 [1] and 93 in the assay on TDF [2]. The H1.0 immunofluorescence intensity was 101 (inactive) in the assay on TDF [3] and 111 (inactive) in the assay on HCC1569 [4].
For `C=C1C(C)C2C(Cc3ccccc3)NC(=O)C23C(OC(C)=O)C=CC(C)(O)C(=O)C(C)CC=CC3C1O` (centres undefined) [Cytochalasin D], in that order: 69.1, 45.1, 212 (active) and 204 (active).
For `NC(Cn1cc(I)c(=O)[nH]c1=O)C(=O)O` (centres undefined) [S-5-Iodowillardiine] the same measures were 107, 107, 91.2 (inactive) and 111 (inactive).
For `O=C1CCCN1CC#CCN1CCCC1` [Oxotremorine], in that order: 101, 109, 88.5 (inactive) and 102 (inactive).
Regarding `Br.CCCN(CCC)C1CCc2cccc(O)c2C1` (stereo not drawn) [R-(+)-8-Hydroxy-DPAT hydrobromide], the cell number with HCC1569 [1] amounted to 99.2; in the assay with TDF [2], 90.1. Further, the values for the H1.0 immunofluorescence intensity with TDF [3] and with HCC1569 [4] were 105 (inactive) and 96.5 (inactive), respectively.
For `CN(C)C(=O)Oc1cccc([N+](C)(C)C)c1` [Neostigmine], in that order: 104, 112, 96.8 (inactive) and 101 (inactive).
For `O=P1(N(CCCl)CCCl)NCCCO1` (centres undefined) [Cyclophosphamide] the same measures were 107, 95.5, 101 (inactive) and 101 (inactive).
`CC(C)c1cccc(C(C)C)c1O` [Propofol]: the values for the cell number in the assay with HCC1569 [1] and in the assay on TDF [2] were 99.2 ± 2.9 and 93.1 ± 16, respectively. Moreover, the H1.0 immunofluorescence intensity in the assay on TDF [3] was 93.7 (inactive); in the assay on HCC1569 [4], 95.8 (inactive).
On to `COc1cc2c(c(OC)c1OC)-c1ccc(OC)c(=O)cc1C(NC(C)=O)CC2` (centres undefined) [Colchicine], for which the cell number in the assay on HCC1569 [1] came out at 57.57 ± 0.52; in the assay on TDF [2], 9.12 ± 1.6. In addition, the H1.0 immunofluorescence intensity with TDF [3] is 168 (active); in the assay with HCC1569 [4], 132 (inactive).
In the case of `CCC1(c2ccc(N)cc2)CCC(=O)NC1=O` (racemic), the results for the cell number in the assay on HCC1569 [1] and with TDF [2] were 98.8 and 109, respectively. In addition, the H1.0 immunofluorescence intensity in the assay on TDF [3] is 85.7 (inactive); in the assay on HCC1569 [4], 89.1 (inactive).
